Bioassay records as filed in PubChem BioAssay.
An excerpt weighted towards active compounds, which were near 1.6% of everything screened.
LYPLA2 inh: LYPLA2 inhibitors, primary screen, counter-screen for PME1 inhibitor project, biochemical, fluorescence polarization, FP-Rh probe ABPP; recombinant LYPLA2; inhibition, % at 5.9 µM; 320,000 tested, 0.38% active; AID 2177, 2009;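 active = inhibition above the screen-wide mean plus 3 SD, limit set per campaign, cut at about 26% in these data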;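 note: 0% = LYPLA2 with DMSO and 100% = wells lacking LYPLA2 enzyme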
Fam108B inh: mouse Fam108B serine hydrolase inhibitors, primary screen, counter-screen for RBBP9 inhibitor project, biochemical, fluorescence polarization. recombinant Fam108B, FP-Rh probe fluorescence polarization. inhibition, % at 9.51 µM. 300,000 tested, 0.33% active. AID 1947, 2009;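 active = inhibition above the screen mean inhibition plus 3 SD, computed separately per campaign, cut at about 18% in these data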;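 note: inhibitors lower polarization as less probe binds the enzyme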
MEX-5 binding: MEX-5 zinc finger RNA-binding disruptors – biochemical, C. elegans, fluorescence polarization, MLPCN library, primary screen | Zinc finger protein mex-5 (Caenorhabditis elegans), Q9XUB2 | MEX-5/FITC-TCR2 RNA binding; stronger effect = lower value | activity score (negative = inhibition of binding), % at 10 µM | 300,000 tested, 0.38% active;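 active = inhibition past about -25% in most replicates, and total fluorescence under double the plate's negative control median, limit read from the data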;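 note: 0% = DMSO and -100% = 5 µM competing unlabeled TCR2 RNA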
PME-1 inh: PME-1 inhibitors via competitive probe labeling, primary screen, biochemical, fluorescence polarization, FP-Rh probe, HTS; recombinant PME-1; inhibition, % at 5.9 µM; 320,000 tested, 0.53% active; AID 2130, 2009;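 active = inhibition above the campaign mean of all compounds plus 3 SD, cut at about 26% in these data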;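 note: competitive labeling of PME-1 active site by serine hydrolase directed probe; 0% = PME-1 with DMSO and 100% = wells lacking PME-1 enzyme; inhibitors block probe labeling so polarization falls and inhibition rises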
LYPLA1 inh: LYPLA1 inhibitors, primary screen, counter-screen for PME1 inhibitor project, biochemical, fluorescence polarization, FP-Rh probe ABPP; recombinant LYPLA1; inhibition, % at 5.9 µM; 320,000 tested, 0.16% active; AID 2174, 2009;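 active = inhibition above the mean of all tested compounds plus 3 SD, set per campaign, cut at about 14% in these data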;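 note: inhibitors block serine hydrolase probe labeling of LYPLA1 so polarization falls; 0% = enzyme with DMSO and 100% = wells lacking LYPLA1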
PREPL inh: PREPL enzyme inhibitors, primary screen, biochemical, fluorescence polarization; AID 2751, 2010; recombinant PREPL, fluorescence polarization activity-based probe; 320,000 tested, 0.68% active; inhibition, % at 5.96 µM; in the data active = inhibition above about 43%;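 note: 0% = enzyme with DMSO and 100% = wells lacking enzyme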
Target sequence (Q4J6C6 whole entry, looked up): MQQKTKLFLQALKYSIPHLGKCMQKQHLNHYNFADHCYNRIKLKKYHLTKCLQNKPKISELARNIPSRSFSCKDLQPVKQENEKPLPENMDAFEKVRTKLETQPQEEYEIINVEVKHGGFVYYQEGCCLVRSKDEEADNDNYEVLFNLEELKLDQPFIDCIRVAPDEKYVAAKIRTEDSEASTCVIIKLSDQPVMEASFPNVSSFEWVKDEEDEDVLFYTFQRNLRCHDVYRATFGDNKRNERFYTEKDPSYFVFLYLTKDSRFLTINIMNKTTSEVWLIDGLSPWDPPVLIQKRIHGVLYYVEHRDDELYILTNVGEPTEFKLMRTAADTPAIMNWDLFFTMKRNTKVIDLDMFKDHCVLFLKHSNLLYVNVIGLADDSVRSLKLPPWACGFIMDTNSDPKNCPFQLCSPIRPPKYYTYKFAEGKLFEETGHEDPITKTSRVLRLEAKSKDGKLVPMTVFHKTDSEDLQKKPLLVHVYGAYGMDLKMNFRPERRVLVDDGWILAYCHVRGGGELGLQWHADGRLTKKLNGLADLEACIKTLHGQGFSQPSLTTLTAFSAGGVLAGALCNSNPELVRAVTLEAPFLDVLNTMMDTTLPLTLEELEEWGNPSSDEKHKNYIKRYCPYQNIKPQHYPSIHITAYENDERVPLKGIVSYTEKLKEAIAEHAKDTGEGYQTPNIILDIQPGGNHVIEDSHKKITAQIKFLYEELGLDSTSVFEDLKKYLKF
* = called active by the depositor.

What do the screens show for `CCOc1cccc(/C=N/Nc2nc(N3CCCC3)nc(N3CCCC3)n2)c1O`?
LYPLA2 inh: -3; Fam108B inh: 5; MEX-5 binding: 2; PME-1 inh: 23; LYPLA1 inh: 0; PREPL inh: 50*

What do the screens show for `COc1ccccc1-c1nc2s/c(=C\c3cccs3)c(=O)n2n1`?
LYPLA2 inh: -1; Fam108B inh: -13; MEX-5 binding: -1; PME-1 inh: 2; LYPLA1 inh: -3; PREPL inh: -3

How did CN1CC=C2C(C#N)=C(N)C(C#N)(C#N)[C@H](c3cccc(Cl)c3)C2C1 (stereo partly drawn) do in these assays?
LYPLA2 inh: 4; Fam108B inh: 2; MEX-5 binding: -59*; PME-1 inh: 7; LYPLA1 inh: 1; PREPL inh: 10

How did Cc1cccc(NC(=O)CCC(=O)OCC(=O)c2ccc(Oc3ccc([N+](=O)[O-])cc3)cc2)c1 do in these assays?
LYPLA2 inh: 31*; Fam108B inh: 3; MEX-5 binding: 1; PME-1 inh: 5; LYPLA1 inh: 1; PREPL inh: 5

Results for COc1ccc2[nH]c(O)c(N=NC(=O)c3ccc(NS(=O)(=O)c4cccs4)cc3)c2c1 ?
LYPLA2 inh: -4; PME-1 inh: 30*; LYPLA1 inh: -7; PREPL inh: 30

What do the screens show for `CC(=O)c1ccc(S(=O)(=O)Nc2ccc3c(c2)OCO3)cc1`?
PREPL inh: -1

What do the screens show for `Cc1cc(C)c(S(=O)(=O)NC2CCN(Cc3ccccc3)CC2)c(C)c1`?
LYPLA2 inh: -3; Fam108B inh: 3; MEX-5 binding: 3; PME-1 inh: 0; LYPLA1 inh: -3; PREPL inh: -34

What do the screens show for `Cc1ccc(NC(=O)/C(C#N)=C/c2ccc(C)s2)c(C)c1`?
LYPLA2 inh: -56; Fam108B inh: -36; MEX-5 binding: -54*; PME-1 inh: -55; LYPLA1 inh: -32; PREPL inh: -1

How did CCOC(=O)N1CC=C2C(C#N)=C(N)C(C#N)(C#N)[C@H](c3ccccc3OCC)[C@H]2C1 do in these assays?
LYPLA2 inh: 1; Fam108B inh: -1; MEX-5 binding: -4; PME-1 inh: 27*; LYPLA1 inh: 0; PREPL inh: 4

What do the screens show for `Cc1cc(N=Nc2ccc(C)c(N=Nc3cc(C)c(N)cc3N)c2)c(N)cc1N`?
LYPLA2 inh: -1; Fam108B inh: 10; MEX-5 binding: -6; PME-1 inh: 9; LYPLA1 inh: 0; PREPL inh: 70*

Results for O=S(=O)(c1ccc(N2CCC(c3ccc(Cl)cc3)=N2)cc1)N(CCO)CCO ?
LYPLA2 inh: 12; Fam108B inh: 3; MEX-5 binding: -4; PME-1 inh: 6; LYPLA1 inh: 9; PREPL inh: 35

Results for Cc1ccc(C(=O)C[n+]2cc(-c3ccc(C)cc3)n3c2CCCCC3)cc1 ?
LYPLA2 inh: 1; Fam108B inh: 1; MEX-5 binding: 0; PME-1 inh: 3; LYPLA1 inh: -1; PREPL inh: 39

Results for O=C(N/N=C/c1ccc(O)c(O)c1)N/N=C/c1ccc(O)c(O)c1 ?
MEX-5 binding: -39*

Results for O=S(=O)(CCN1CCSCC1)c1ccc(Cl)cc1 ?
LYPLA2 inh: -2; Fam108B inh: -2; MEX-5 binding: 0; PME-1 inh: -7; LYPLA1 inh: -3; PREPL inh: 0

What do the screens show for `O=C1c2ccccc2C(=O)c2c(O)c(O)cc(O)c21`?
PREPL inh: 19

What do the screens show for `NC(=O)c1ccc(Oc2ccc3ccc(=O)oc3c2)c([N+](=O)[O-])c1`?
LYPLA2 inh: 38*; Fam108B inh: 6; MEX-5 binding: -3; PME-1 inh: 23; LYPLA1 inh: 7; PREPL inh: 11

How did CC(=O)c1sc(NCCOc2ccc(C)cc2)nc1C do in these assays?
LYPLA2 inh: 2; Fam108B inh: 1; MEX-5 binding: 0; PME-1 inh: -2; LYPLA1 inh: 6; PREPL inh: -1

What do the screens show for `Cc1ccc(C)n1Cc1ccc(C(=O)O)cc1`?
LYPLA2 inh: -7; Fam108B inh: 37*; PME-1 inh: -18; LYPLA1 inh: -8; PREPL inh: 5

How did Clc1cccc(CNCCCSc2ncccn2)c1Cl do in these assays?
LYPLA2 inh: 0; Fam108B inh: -5; MEX-5 binding: -5; PME-1 inh: 0; LYPLA1 inh: 4; PREPL inh: -1

Results for O=C(N/N=C/c1ccc2cccnc2c1)c1nc2ccccc2c(=O)[nH]1 ?
LYPLA2 inh: 14; Fam108B inh: -1; MEX-5 binding: 0; PME-1 inh: 5; LYPLA1 inh: 3; PREPL inh: 2

How did C=CCn1c(SCC(=O)OCC)nc2cc(C(=O)NCc3ccco3)ccc2c1=O do in these assays?
LYPLA2 inh: -13; Fam108B inh: -1; MEX-5 binding: 2; PME-1 inh: 2; LYPLA1 inh: -8; PREPL inh: 11

Results for COc1ccc(/C(C)=N/Nc2ccc(C(=O)O)cc2)c(OC)c1 ?
LYPLA2 inh: -2; Fam108B inh: 1; MEX-5 binding: -1; PME-1 inh: -6; LYPLA1 inh: 1; PREPL inh: -7

How did Cc1ccc(S(=O)(=O)c2cc3c(=O)n4cccc(C)c4nc3n(CC3CCCO3)c2=N)cc1C (stereo not drawn) do in these assays?
LYPLA2 inh: -5; Fam108B inh: 3; MEX-5 binding: -4; PME-1 inh: -1; LYPLA1 inh: 0; PREPL inh: -1

How did O=C(N/N=C/c1ccc(-c2cccc([N+](=O)[O-])c2)o1)c1ccc([N+](=O)[O-])cc1 do in these assays?
LYPLA2 inh: -1; Fam108B inh: 16; MEX-5 binding: -35*; PME-1 inh: 5; LYPLA1 inh: 5; PREPL inh: 18

What do the screens show for `COc1ccc(C(C)NC(=O)Nc2ccc(C(C)=O)cc2)cc1OC` (stereo not drawn)?
LYPLA2 inh: -6; Fam108B inh: -2; MEX-5 binding: -2; PME-1 inh: -4; LYPLA1 inh: -3; PREPL inh: 3

How did O=C(c1cc([N+](=O)[O-])ccc1Cl)N1CCN(c2ccc(F)cc2)CC1 do in these assays?
LYPLA2 inh: 3; Fam108B inh: 2; MEX-5 binding: -6; PME-1 inh: 3; LYPLA1 inh: 0; PREPL inh: 45*
